# Test results published in PubChem BioAssay AID493084 (National Center for Advancing Translational Sciences (NCATS), 2011).
# Several values for one entry are separate records, joined by “and”; a condition that tells them apart may be missing. Equal entries are not always repeated. About 650 (0.18%) of roughly 360,000 compounds were called active. No stated cut-off is given here; in the data, active means activation above about 30%; inactive means the rest. For the sample, actives were picked, then their nearest neighbours and some compounds at random.
# Molecular target: Thyrotropin-releasing hormone receptor (Homo sapiens) (UniProt P34981)
# Sequence (P34981 whole entry, looked up): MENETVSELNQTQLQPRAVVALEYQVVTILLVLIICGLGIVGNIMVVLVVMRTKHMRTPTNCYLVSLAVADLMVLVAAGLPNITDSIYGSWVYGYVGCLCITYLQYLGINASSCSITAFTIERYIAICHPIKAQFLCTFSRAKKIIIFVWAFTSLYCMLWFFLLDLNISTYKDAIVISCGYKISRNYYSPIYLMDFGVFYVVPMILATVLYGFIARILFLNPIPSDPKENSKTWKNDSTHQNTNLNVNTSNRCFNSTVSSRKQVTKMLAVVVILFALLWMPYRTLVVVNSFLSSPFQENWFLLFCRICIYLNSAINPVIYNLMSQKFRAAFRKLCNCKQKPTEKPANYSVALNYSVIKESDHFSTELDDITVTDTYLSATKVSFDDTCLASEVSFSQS
# Assay: qHTS for Small Molecule Agonists and Allosteric Enhancers of Human TRH Receptor: Primary Screen for Agonists. Further: 0% is about no effect.
# Conditions: TRHR cells, calcium flux fluo-8, FDSS agonist mode; at 2 µM; hits give high values
# Excerpt: NIH Chemical Genomics Center [NCGC] NIH Molecular Libraries Probe Centers Network [MLPCN] MLPCN Grant: MH089816-01 Assay Submitter (PI): Marvin Gershengorn This project aims to identify small drug-like molecules that activate (agonists) the thyrotropin releasing hormone (TRH) receptor (TRHR) or enhance its TRH-stimulated activity (allosteric enhancers). TRHR, a drug-accessible cell surface receptor expressed in specific brain regions, and its ligand TRH have been implicated in several central nervous system disorders, including depression and anxiety. Small molecule TRHR agonists or allosteric enhancers that are metabolically stable and able to cross the blood-brain barrier might serve as probes to elucidate the roles of brain TRH receptors in animal models, and might be valuable as lead compounds for the development of drugs to treat patients with central nervous system disorders. Upon TRHR-Gq activation in TRHR cells, intracellular calcium is released from stores in the endoplasmic reticulum. […] This primary screen measures compound-induced activation of calcium release.
# For the HTS assay freshly prepared cells are plated at a density of 2000/well in 3 ul of complete DMEM medium containing 10% serum in 1536-well plates and cultured over night at 37 C in a humidified incubator with 5% CO2. The next day, 2 ul of a no wash calcium dye (ABD Bioquest) was added to the cells and plates were incubated at room temperature for 1 hour. For the assay, assay plates were loaded into the FDSS kinetic plate reader. A 10 cycle (1 second/cycle) baseline measurement is taken and then the FDSS online 1536 pintool delivers 23 nl of compound library (as well as TRH controls) to the plate. The plate is measured for kinetically at 1 cycle/sec for 180 seconds and is considered to be the agonist portion of the assay (eg, compounds which activate a positive calcium response during this portion are flagged as potential agonists). Following the 180 second read, 1 ul of either an EC20 (positive modulation assay) is delivered by an onboard pipette head. Measurements are taken kinetically for an additional 180 seconds. TRHR FDSS Screening Protocol 1. Reagent, 3 uL 2000 cells/well 1536 TC treated Black plate in media containing 10% FCS 2. Time, 18 hours, 33.5C 5% CO2 (cells grown at 37C) 3. Reagent, 2 uL ABD fluo-8 Ca dye 4. Time, 30 min-1.5hrs hours, Room temp (6 plates/batch) 5. Detector, EX 480/EM 530C, FDSS 10 cycles baseline (1sec/cycle) 6. Compound, 23 nL of stock solution from library 7. Detector, EX 480/EM 530C, FDSS […] (1sec/cycle) Agonist mode 8. Compound, 1 ul EC20 of TRH made up in HEPES HBSS, 10 nM final 9. Detector, EX 480/EM 530C, FDSS 100 cycles (1sec/cycle) Potentiator mode
row,Structure (SMILES),activation
1,O=C(CNC(=O)c1ccc(Cl)c(C(F)(F)F)c1)OC(C(=O)Nc1cc(C(F)(F)F)ccc1Cl)c1ccccc1 (stereo unspecified),1.33% (inactive)
2,CCC(CC)c1nn2cc(-c3ccccc3)nc2s1,6.57% (inactive)
3,Cc1ccccc1NC(=O)c1cc2c([nH]c1=O)CC(C)(C)CC2=O,1.28% (inactive)
4,Cc1nn(-c2ccc(N3CCCCC3)nn2)c(C)c1CCC(=O)NCc1ccc(F)cc1,-0.372% (inactive)
5,Cc1nn(C)cc1N1C(=O)c2cccc3c(N)ccc(c23)C1=O,172% (active)
6,Cn1c(=O)[nH]c(=O)c2c1[nH]c(=S)n2Cc1ccccc1,0.0169% (inactive)
7,Cc1ccc(C)n1-c1nnc(N2CCC(C(=O)NCc3ccc(F)cc3)CC2)s1,-0.123% (inactive)
8,Cc1cccc(C)c1-n1ncc(C(=O)NCCCN2CCCCC2)c1C1CCN(C(=O)OC(C)(C)C)CC1,0.838% (inactive)
9,COc1cccc(NC(=O)Nc2ccc3c(c2)N(C)C(=O)c2ccccc2S3)c1,-0.213% (inactive)
10,Cc1ccc(CNC(=O)c2cccc3c2C(=O)c2ccc(N4CCC(C)CC4)cc2S3(=O)=O)cc1,86.3% (active)
11,CN(C)c1ccc(/C=C2\NC(=S)N(Cc3ccccc3)C2=O)cc1,94.7% (active)
12,O=C1CC(c2nnc(Cc3ccc(Cl)cc3)o2)CN1c1ccccc1 (stereo unspecified),-0.928% (inactive)
13,CCC(=O)Nc1ccc(C)cc1-c1nc2ccccc2n(Cc2ccccc2)c1=O,0.131% (inactive)
14,CN1C(=O)c2cccc3c(N)ccc(c23)C1=O,152% (active)
15,CCN(CCCNC(=O)Cn1ncc2c([nH]c3ccccc32)c1=O)c1cccc(C)c1,-0.233% (inactive)
16,CCc1ccccc1NC(=O)c1sc2nc3c(cc2c1N)CN(Cc1ccccc1)CC3,0.215% (inactive)
17,CCOc1cc(/C=C(/C#N)c2ccc(Cl)cc2)cc(Cl)c1OCC(=O)O,-0.184% (inactive)
18,Cn1c(=O)c2c(nc(SCC(=O)Nc3ccc(F)cc3)n2Cc2ccccc2)n(C)c1=O,-1.27% (inactive)
19,COc1cccc(N2CCN(C(=O)CCCCCn3c(=O)[nH]c4ccccc4c3=O)CC2)c1,-0.437% (inactive)

row,Structure (SMILES),activation
1,COc1ccc(-c2nc(Cn3c(=O)cc(C)c4c(C)nn(-c5ccccc5)c43)c(C)o2)c(OC)c1,0.643% (inactive)
2,Cc1ccc(NC(=O)c2oc3ccc(S(=O)(=O)N4CCCCC4)cc3c2C)cc1Cl,1.26% (inactive)
3,Cn1ccc2cc(S(=O)(=O)N3CCCC(C(=O)NCc4ccccc4F)C3)ccc21 (stereo unspecified),-0.718% (inactive)
4,CCc1ccccc1NC(=O)/C(=C/c1ccccc1)c1ccccc1,56.2% (active)
5,COc1ccc(N2CCN(C3=NS(=O)(=O)C(c4cccc(Br)c4)=C3C)CC2)cc1,-0.301% (inactive)
6,COc1cccc(N2CCN(S(=O)(=O)c3ccc4c(c3)CCCN4C(C)=O)CC2)c1,-0.749% (inactive)
7,Cc1ccc(S(=O)(=O)c2cn(Cc3ccccc3)c3cc(N4CCCC4)c(F)cc3c2=O)c(C)c1,0.661% (inactive)
8,CCNS(=O)(=O)c1ccc(NC(=O)CSc2nc(-c3ccco3)cc(C(F)(F)F)n2)cc1,-0.0767% (inactive)
9,O=C(C1=C(O)C(=O)N(c2ncccn2)C1c1cccs1)c1ccco1 (stereo unspecified),1.88% (inactive)
10,CCN(CC)c1ccc2oc(=O)c(C)nc2c1,100% (active)
11,COc1ccc(-c2cc(C(=O)NCc3cc(OC)c(OC)c(OC)c3)[nH]n2)cc1,-0.734% (inactive)
12,Cc1ccc(C2C3=C(Nc4[nH]n(-c5ccccc5)c(=O)c42)c2ccccc2C3=O)cc1 (stereo unspecified),-0.291% (inactive)
13,COc1cccc2cc(-c3nc(Cl)c4c5c(sc4n3)CC(C)CC5)c(=O)oc12 (stereo unspecified),0.639% (inactive)
14,CCc1ccccc1NC(=O)CCOc1ccccc1,0.744% (inactive) and -1.55% (inactive)
15,O=[S+]([O-])(c1ccc2c(c1)OCCO2)N1CCN([S+](=O)([O-])c2c(Cl)cc(Cl)cc2Br)CC1,-1.11% (inactive)
16,Cc1cc2nc3c(=O)n(Cc4ccccc4)c(=O)[nH]c3nc2cc1N,134% (active)
17,Cc1ccc(C)c(Cn2c(=O)n(CCC(=O)NCc3ccc4c(c3)OCO4)c(=O)c3sccc32)c1,-0.659% (inactive)
18,Cc1ccc(CNC(=O)CCNS(=O)(=O)c2ccc3c(c2)oc(=O)n3C)cc1,-0.309% (inactive)
19,O=C(CCCCCn1c(=O)[nH]c2ccccc2c1=O)NCCc1c[nH]c2ccccc12,-0.335% (inactive)

row,Structure (SMILES),activation
1,CCOC(=O)c1cc2cc(C)ccc2[nH]1,0.835% (inactive)
2,Cc1ccc(Cn2ncc3c4sc(C)cc4n(C)c3c2=O)c(C)c1,0.195% (inactive)
3,CCOc1cc(C2C(C(=O)OC)=C(C)NC3=C2C(=O)c2ccccc23)ccc1O (stereo unspecified),0.256% (inactive)
4,Cc1ccc2nc(/C(C#N)=C/c3ccc(-c4ccc(C(=O)OC(C)C)cc4)o3)[nH]c2c1,69.6% (active)
5,Cc1cccc(C(=O)NCc2nnc(SC(C)C(=O)Nc3nnc(C)s3)n2C)c1 (stereo unspecified),-0.0214% (inactive)
6,O=C(Cn1nc(Cc2cccnc2)c2ccccc2c1=O)N1CCN(c2ccccc2F)CC1,-1.92% (inactive)
7,CCOc1ccccc1N(CC)C(=O)c1cc2ccc3cccnc3c2[nH]1,2.85% (inactive)
8,COc1cccc(C(=O)NC(=O)Nc2nc(C)cc(C(F)(F)F)n2)c1,1.04% (inactive)
9,O=C(Nc1ccc(OC(F)(F)F)cc1)c1cc2c(=O)n3ccccc3nc2s1,0.583% (inactive)
10,CCOC(=O)CC1C(=O)NCCN1c1nc2c(C)cccn2c(=O)c1/C=C1\SC(=S)N(C(C)CC)C1=O (stereo unspecified),52.4% (active)
11,CCc1cccc(NC(=O)CN(c2ccc(C)c(C)c2)S(=O)(=O)c2ccsc2C(=O)OC)c1,0.768% (inactive)
12,O=S(=O)(c1ccc(Br)cc1)c1nnn2c1nc(N1CCOCC1)c1sccc12,-0.0076% (inactive)
13,Cc1ccc(C)c(N2CCN(C(=O)Cc3c(C(=O)O)c(C)cn3C)CC2)c1,-0.0012% (inactive)
14,Cc1ccc2nc(/C(C#N)=C/c3ccccc3F)[nH]c2c1,1.62% (inactive)
15,COc1cc(C(=O)NCCS(=O)(=O)N2CCN(c3ccccc3)CC2)cc(OC)c1OC,0.101% (inactive)
16,CC(=O)c1ccc(NC(=O)CSc2nc(-c3ccccc3F)nc3c2c(=O)n(C)c(=O)n3C)cc1,0.407% (inactive)
17,COc1cc(Br)cc2cc(S(=O)(=O)c3ccccc3)c(=O)oc12,0.456% (inactive)
18,COc1ccccc1C(=O)Nc1c(C(=O)N(C)Cc2ccccc2)sc2nc(C)c(Cl)c(C)c12,-1.19% (inactive)
